Source: PubChem BioAssay (several laboratories)
Hits are enriched below; roughly 3.6% of the tested compounds scored in any of these assays.
MazEF act: activators of E. coli MazEF toxin-antitoxin RNase, primary screen, biochemical, fluorescence, uHTS; Endoribonuclease toxin MazF (Escherichia coli (strain K12)), P0AE70; 0.32% of 350,000 active; activation, % at 20 µM; FAM/BHQ RNA-DNA oligo cleavage fluorescence, 5 h; AID 504720, 2011; in the data active = activation above about 50%
Target sequence (P0AE70 whole entry, looked up): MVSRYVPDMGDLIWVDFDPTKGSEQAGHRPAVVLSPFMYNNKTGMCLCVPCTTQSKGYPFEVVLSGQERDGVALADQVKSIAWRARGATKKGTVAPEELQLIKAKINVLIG
Bead autofluor: compound fluorescence in toxin protease inhibitor counterscreen. compound autofluorescence counterscreen, microsphere flow cytometry; active compounds read high. fluorescence intensity (test concentration not listed). 3.1% of 360,000 active; in the data active = fluorescence intensity above about 16000; inconclusive = no clear call, values can overlap the other calls
BoNT-A LC inh2: BoNT/A light chain protease inhibitors, primary screen, biochemical, flow cytometry, MLPCN library; 0.17% of 360,000 active; Botulinum neurotoxin type A light chain protease (Clostridium botulinum A str. ATCC 3502); multiplex microsphere protease substrate cleavage; AID 588499, 2011; inhibition, % at 10 µM; also: plate controls were buffer without enzyme for full effect and enzyme alone for no effect
Anthrax LF inh2: Bacillus anthracis LF protease inhibitors, primary screen, biochemical, multiplex microsphere, MLPCN library | Lethal factor (Bacillus anthracis), P15917 | multiplex microsphere protease cleavage assay | inhibition, % at 10 µM | 0.12% of 360,000 active | AID 588501, 2011; also: plate controls were buffer without enzyme for full effect and enzyme alone for no effect
BoNT F protease: BoNT/F light chain protease inhibitors, primary screen, biochemical, flow cytometry, MLPCN library; Botulinum neurotoxin type F light chain protease (Clostridium botulinum); Multiplex microsphere protease cleavage assay; inhibition, % at 10 µM; 0.22% of 360,000 active; in the data active = inhibition above about 35%, passing the limit was not always enough; inconclusive = no clear call, values can overlap the other calls; also: plate controls were buffer without enzyme for full effect and enzyme alone for no effect
BoNT-A LC CP1: BoNT/A light chain protease inhibitors, confirmation, biochemical, flow cytometry, cherry pick 1. multiplex microsphere protease assay. AID 602139, 2011. 3% of 720 active. inhibition, % at 10 µM. shares compounds with BoNT F protease; in the data active = inhibition above about 32%
BoNTF LC inh 1: BoNT/F light chain protease inhibitors, confirmation, biochemical, flow cytometry, cherry pick 1; shares compounds with BoNT F protease; multiplex microsphere protease cleavage assay; inhibition, % at 10 µM; 720 tested, under 10 active; call rule not given here
LF protease CP1: Bacillus anthracis LF protease inhibitors, confirmation, biochemical, multiplex microsphere, cherry pick 1; shares compounds with BoNT F protease; multiplex microsphere protease cleavage assay; inhibition, % at 10 µM; 720 tested, under 10 active; call rule not given here
* = called active by the depositor. Rule as the data show it, unless noted: active = inhibition above about 30%; inconclusive = no clear call, values can overlap the other calls; inactive = below that.

What do the screens show for `Cc1ccc(NC(=O)CCc2ccc(C)o2)c(Br)c1`?
MazEF act: -9; Bead autofluor: 3907; BoNT-A LC inh2: 3; Anthrax LF inh2: -12; BoNT F protease: 91*; BoNT-A LC CP1: 0; BoNTF LC inh 1: -2; LF protease CP1: -3

How did CCOC(=O)C(O)(c1ccc(N(CC)S(=O)(=O)c2ccc(C)cc2)cc1)C(F)(F)F (stereo not given) do in these assays?
MazEF act: 1; Bead autofluor: 6229; BoNT-A LC inh2: 8; Anthrax LF inh2: -1; BoNT F protease: 70*; BoNT-A LC CP1: 2; BoNTF LC inh 1: -3; LF protease CP1: -3

Results for O=C(Nc1ccc(Nc2ccccc2)cc1)c1c(F)c(F)c(F)c(F)c1F ?
MazEF act: 7; Bead autofluor: 3173; BoNT-A LC inh2: -4; Anthrax LF inh2: 40*; BoNT F protease: -12; BoNT-A LC CP1: 0; BoNTF LC inh 1: -7; LF protease CP1: 1

How did CCOC(=O)c1cnn(CCOC(=O)C(C)(C)C)c1NC(=O)C(C)(C)C do in these assays?
MazEF act: -6; Bead autofluor: 9307; BoNT-A LC inh2: 36*; Anthrax LF inh2: -25; BoNT F protease: 43*; BoNT-A LC CP1: 0; BoNTF LC inh 1: -2; LF protease CP1: -3

What do the screens show for `Cc1ccc(S(=O)(=O)N(Cc2cccnc2)Cc2cc3ccccc3[nH]c2=O)cc1`?
MazEF act: -2; Bead autofluor: 5593; BoNT-A LC inh2: 1; Anthrax LF inh2: 0; BoNT F protease: 0

How did C[C@@H]1CN([C@H](C)CO)C(=O)CCCn2cc(nn2)CO[C@H]1CN(C)C(=O)Cc1ccccc1 do in these assays?
MazEF act: -2; Bead autofluor: 3712; BoNT-A LC inh2: 0; Anthrax LF inh2: 0; BoNT F protease: 2

Results for COc1cc(CNC(=O)c2cc(-c3cc(Cl)ccc3OC)n[nH]2)cc(OC)c1 ?
Bead autofluor: 3849; BoNT-A LC inh2: 0; Anthrax LF inh2: 0; BoNT F protease: -5

Results for NC(=O)Cn1nc(-c2ccccc2)nc1-c1ccccc1 ?
MazEF act: 0; Bead autofluor: 4464; BoNT-A LC inh2: -2; Anthrax LF inh2: 31*; BoNT F protease: inconclusive; BoNT-A LC CP1: -2; BoNTF LC inh 1: -6; LF protease CP1: 4

What do the screens show for `O=[N+]([O-])c1ccc(Cl)c(S(=O)(=O)Nc2cccc(S(=O)(=O)NC3=NCCC3)c2)c1`?
MazEF act: 1; Bead autofluor: 3562; BoNT-A LC inh2: 2; Anthrax LF inh2: 9; BoNT F protease: -4

What do the screens show for `O=C(Nc1ccn(Cc2c(F)c(F)c(F)c(F)c2F)n1)c1cccc(Cn2cc([N+](=O)[O-])cn2)c1`?
MazEF act: 9; Bead autofluor: 7985; BoNT-A LC inh2: 0; Anthrax LF inh2: -5; BoNT F protease: -8

What do the screens show for `Cc1onc(-c2ccccc2)c1C(=O)Nc1nc2c(s1)CCCC2`?
MazEF act: -2; Bead autofluor: 8517; BoNT-A LC inh2: 1; Anthrax LF inh2: 9; BoNT F protease: -3

How did CCCOc1ccc(-c2nc(C#N)c(NCCCn3ccnc3)o2)cc1 do in these assays?
MazEF act: -1; Bead autofluor: inconclusive; BoNT-A LC inh2: 58*; Anthrax LF inh2: -38; BoNT F protease: 58*; BoNT-A LC CP1: -1; BoNTF LC inh 1: -3; LF protease CP1: 0

Results for COc1ccc(OC)c(-n2nnnc2SCC(=O)Nc2ccc3c(c2)OCCO3)c1 ?
MazEF act: -1; Bead autofluor: 5394; BoNT-A LC inh2: 1; Anthrax LF inh2: -3; BoNT F protease: -3

What do the screens show for `O=[N+]([O-])c1ccc(C2=NN(c3ccccc3)C(c3ccco3)C2)cc1` (stereo not given)?
MazEF act: -8; Bead autofluor: 18109*; BoNT-A LC inh2: 59*; Anthrax LF inh2: 31*; BoNT F protease: inconclusive; BoNT-A LC CP1: 59*; LF protease CP1: 17

How did Cc1nnc(SCC(=O)Nc2sccc2C(N)=O)n1Cc1ccccc1 do in these assays?
MazEF act: -9; Bead autofluor: 5801; BoNT-A LC inh2: inconclusive; Anthrax LF inh2: 6; BoNT F protease: 36*; BoNT-A LC CP1: -1; BoNTF LC inh 1: -6; LF protease CP1: -1

What do the screens show for `COCc1cc(CN2CCCC(C(=O)c3cccc(C(F)(F)F)c3)C2)ccc1OC` (stereo not given)?
MazEF act: -3; Bead autofluor: 3106; BoNT-A LC inh2: 4; Anthrax LF inh2: -2; BoNT F protease: 43*; BoNT-A LC CP1: -2; BoNTF LC inh 1: 0; LF protease CP1: -3

How did O=C(Nc1ccc2nc(-c3cccs3)c(-c3cccs3)nc2c1)N1CCOCC1 do in these assays?
MazEF act: -4; Bead autofluor: 18209*; BoNT-A LC inh2: 68*; Anthrax LF inh2: 41*; BoNT F protease: 29; BoNT-A LC CP1: 39*; BoNTF LC inh 1: 2; LF protease CP1: 16

Results for O=c1ccn([C@@H]2O[C@H](CNCc3ccccc3OCc3ccc(Cl)cc3Cl)[C@@H](O)[C@H]2O)c(=O)[nH]1 ?
Bead autofluor: 4509; BoNT-A LC inh2: -1; Anthrax LF inh2: -7; BoNT F protease: 0

How did Cc1cc(C)c(S(=O)(=O)N2CCCCC2CCNC(=O)C(=O)NC2CC2)c(C)c1 (stereo not given) do in these assays?
MazEF act: 4

Results for Clc1ccc(-c2noc(CN3CCOCC3)n2)cc1 ?
MazEF act: 10; Bead autofluor: 3726; BoNT-A LC inh2: -6; Anthrax LF inh2: inconclusive; BoNT F protease: -2

What do the screens show for `O=C(Cn1cnc2sc(-c3ccccc3)cc2c1=O)NCCc1ccccc1`?
MazEF act: -28; Bead autofluor: 4551; BoNT-A LC inh2: 1; Anthrax LF inh2: 0; BoNT F protease: 45*; BoNT-A LC CP1: 1; BoNTF LC inh 1: 2; LF protease CP1: 2

Results for CCCc1oc(C(=O)O)cc1CN1CCOCC1 ?
MazEF act: 7; Bead autofluor: 8574; BoNT-A LC inh2: 8; Anthrax LF inh2: 12; BoNT F protease: 42*; BoNT-A LC CP1: -1; BoNTF LC inh 1: 1; LF protease CP1: 1

How did O=C(CCc1ccccc1)N[C@@H]1c2ccccc2CC[C@H]1OCc1ccccc1 do in these assays?
MazEF act: 0; Bead autofluor: 2984; BoNT-A LC inh2: 0; Anthrax LF inh2: -5; BoNT F protease: -4
